Each structure is given as a SMILES string. “And” between values parts separate entries of the source, which are not always exact repeats. Equal values may be shown once. The source made the active and inactive calls. Rule for the calls: active = hit-call score of the fitted dose curve at least 0.9, where 1 is the maximum; inactive = score below 0.9.

A short description of one test: CCTE_Mundy_HCI_Cortical_NOG_NeuriteCount: CCTE's Neurite Outgrowth Assay in rat cortical cells for Neurite Count, Mundy Lab (AID 2284212).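 Note: cells fixed about two days after chemical exposure began.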 The method in brief:
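Neurite number per cell from high-content imaging of betaIII-tubulin immunostaining, with Hoechst nuclear counterstain.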
With `COC(=O)N(OC)c1ccccc1COc1ccn(-c2ccc(Cl)cc2)n1`, the AC50 is 141 nM (active). Same read-out and setting: the same measure for `CC(C)(C)c1ccc(CSc2cnn(C(C)(C)C)c(=O)c2Cl)cc1`: 7.68 nM (active). With `N#Cc1nn(-c2c(Cl)cc(C(F)(F)F)cc2Cl)c(N)c1S(=O)C(F)(F)F` (stereo unspecified), the outcome was inactive.

Take `Cc1ccc(-c2c(Cl)nc(C#N)n2S(=O)(=O)N(C)C)cc1`: the AC50 is 72900 nM (active). With `CCCCOC(=O)c1ccccc1C(=O)OCCCC`, the compound was called inactive.

In the case of `C=CCC1=C(C)[C@@H](OC(=O)[C@@H]2[C@@H](C=C(C)C)C2(C)C)CC1=O`, the result was inactive.

As for `CN(C)C(=S)SSC(=S)N(C)C`, the concentration at half-maximal activity (AC50) was 73.3 nM (active).

Consider `CNC(=O)ON=CC(C)(C)SC`, for which the outcome was inactive.

With `C=CCC1=C(C)C(OC(=O)C2C(C=C(C)C)C2(C)C)CC1=O` (stereo unspecified), the compound was classed as inactive.

For `COP(N)(=O)SC` (stereo unspecified), the compound was called inactive. Turning to `CO/C=C(/C(=O)OC)c1ccccc1Oc1cc(Oc2ccccc2C#N)ncn1`, the AC50 is 2730 nM (active). For `COP(=S)(OC)Oc1nc(Cl)c(Cl)cc1Cl`, the AC50 was 25900 nM (active).

As to `CCCCNC(=O)n1c(NC(=O)OC)nc2ccccc21`, the compound was called inactive. `C=CC1(C)OC(=O)N(c2cc(Cl)cc(Cl)c2)C1=O` (stereo unspecified): the compound was classed as inactive.

A further test can be described thus: CCTE_Mundy_HCI_Cortical_NOG_NeuriteLength: CCTE's Neurite Outgrowth Assay in rat cortical cells for Neurite Length, Mundy Lab (AID 2284213).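 For AC50: neurites imaged about 48 to 50 h after chemical exposure began.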 In short, it runs like this:
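Neurite length was read by high-content imaging of βIII-tubulin-labelled neurites in rat primary cortical cultures. Activity was fitted relative to DMSO.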
In the case of `CCCCC(CC)COC(=O)c1ccccc1C(=O)OCC(CC)CCCC` (stereo unspecified), the AC50 was 8.99 µM (active) and 15 µM (active). For `COC(=O)N(OC)c1ccccc1COc1ccn(-c2ccc(Cl)cc2)n1`, the AC50 is 0.153 µM (active). The same measure, in the same setting: the value for `CC(C)(C)c1ccc(CSc2cnn(C(C)(C)C)c(=O)c2Cl)cc1` was 0.00479 µM (active). As to `N#Cc1nn(-c2c(Cl)cc(C(F)(F)F)cc2Cl)c(N)c1S(=O)C(F)(F)F` (stereo unspecified), the result was inactive. For the compound `Cc1ccc(-c2c(Cl)nc(C#N)n2S(=O)(=O)N(C)C)cc1`, the AC50 is 85.3 µM (active). Take `CCCCOC(=O)c1ccccc1C(=O)OCCCC`: the compound was classed as inactive. On the same count and under the same terms, the value for `C=CCC1=C(C)[C@@H](OC(=O)[C@@H]2[C@@H](C=C(C)C)C2(C)C)CC1=O` was “inactive”. Take `CN(C)C(=S)SSC(=S)N(C)C`: the AC50 is 0.0588 µM (active). As for `CNC(=O)ON=CC(C)(C)SC`, the outcome was inactive.

Consider `C=CCC1=C(C)C(OC(=O)C2C(C=C(C)C)C2(C)C)CC1=O` (stereo unspecified), for which the result was inactive.

Turning to `COP(N)(=O)SC` (stereo unspecified), the compound was classed as inactive.

Regarding `CCOc1cc(Oc2ccc(C(F)(F)F)cc2Cl)ccc1[N+](=O)[O-]`, the AC50 was 50 µM (active).

`CO/C=C(/C(=O)OC)c1ccccc1Oc1cc(Oc2ccccc2C#N)ncn1`: the AC50 is 2.58 µM (active). In the case of `COP(=S)(OC)Oc1nc(Cl)c(Cl)cc1Cl`, the AC50 was 23.1 µM (active).

Turning to `CCCCNC(=O)n1c(NC(=O)OC)nc2ccccc21`, the AC50 was 11.1 µM (active). Take `C=CC1(C)OC(=O)N(c2cc(Cl)cc(Cl)c2)C1=O` (stereo unspecified): the compound was called inactive. On to `CCOC(=O)CC(SP(=S)(OC)OC)C(=O)OCC` (stereo unspecified), for which the AC50 was 77.6 µM (active) and 15 µM (active).

One may read the AC50 as the midpoint of the concentration-response curve, whichever way the signal moves.

(Values after PubChem BioAssay (EPA / NIEHS).)
